Assay outcomes (PubChem)
A selection: hits, their analogues and other compounds. The true share with any hit is near 19%.
TDP1 cell noCPT = qHTS for Inhibitors of human tyrosyl-DNA phosphodiesterase 1 (TDP1): qHTS in cells in absence of CPT; DT40 Tdp1-/- hTDP1 cells, no CPT, ATP luminescence, 48 h; Potency, µM (series often up to 46.2 µM), inactives show top-dose activity change, negative = growth inhibition, hits mostly inhibitors; actives 15% (n = 420,000); also: nearly all actives have a fitted effect of over 55% in size
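Seeded 400 DT40-hTDP1 cells/well (vehicle DMSO, no 20 nM CPT); pinned compounds; ≥48 hr at 37 °C; CellTiter-Glo luminescence as viability measure.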
KB-3-1 tox = kills parental KB-3-1 adenocarcinoma cells. AID 1347075. actives 1.4% (n = 400,000). KB-3-1 viability, CellTiter-Glo ATP luminescence, 72 h. Potency, µM (top dose mostly 46.1 µM), actives largely listed as cytotoxic; also: nearly all actives have a fitted effect of over 60% in size
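Parental KB-3-1 adenocarcinoma cells in phenol-red-free DMEM with 10% FBS were pin-treated with compounds at several concentrations, incubated 72 h at 37 °C, and viability read by CellTiter-Glo luminescence; concentration-effect curves were fitted after normalization.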
HT1080NT lethal = kills 2HG-producing HT-1080-NT fibrosarcoma cells. HT-1080-NT fibrosarcoma viability, CellTiter-Glo ATP luminescence, 48 h. Potency, µM (doses to about 46.1 µM), without a hit: at the highest dose activity, negative = less viability, actives largely listed as cytotoxic. actives 1.6% (n = 360,000);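 also: NT is the 2HG producing partner of a matched IDH1 knockdown line; 0% = DMSO-treated cells and -100% = media-only wells without cells; nearly all actives have a fitted effect of over 55% in size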
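HT-1080-NT; 750 cells/well; 5% FBS RPMI; 48 h compound, 37 degrees C; CellTiter-Glo luminescence; curve fitting and curve-class assignment.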
HT1080 IDH1KD tx = HT-1080 IDH1 knockdown cell toxicity (counter line) | HT-1080 IDH1 knockdown viability, ATP luminescence, 48 h | AID 686971 | actives 2% (n = 360,000) | Potency, µM (highest dose often 46.1 µM), for inactives: at the top dose activity, negative = toxicity, actives largely listed as cytotoxic;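 also: 0% = DMSO wells and -100% = cell-free medium wells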
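After a 2 h attachment period, IDH1KD HT-1080 cells took pin-transferred compound for 48 h at 37 °C; ATP-based luminescence after 10 min room-temperature reagent incubation reported viability.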
DT40 TDP1 CPT = DT40-hTDP1 cell growth loss with CPT. chicken DT40 Tdp1-/-;hTDP1 cells + 20 nM CPT, ATP luminescence, 48 h. AID 686979. actives 12% (n = 420,000). Potency, µM (top dose mostly 46.2 µM), for inactives: top-dose activity change, negative = growth inhibition, most hits filed as inhibitors; also: nearly all actives have a fitted effect of over 55% in size
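Chicken DT40 Tdp1-/- cells stably complemented with human TDP1 were seeded at 400 cells/well in medium containing 20 nM camptothecin, exposed to pin-transferred compounds, and grown at 37 °C for at least 48 hr. Viability was read as ATP luminescence.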
KB-V1 cytotox = KB-V1 MDR subline cytotoxicity | actives 3.4% (n = 400,000) | KB-V1 MDR cells viability, CellTiter-Glo, 72 h | Potency, µM (doses to about 46.1 µM), hits mostly cytotoxic; also: nearly all actives have a fitted effect of over 60% in size
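Luminescent ATP read-out (CellTiter-Glo, 10 min) measures survival of drug-selected KB-V1 MDR cells after 72 h, 37 degrees C compound exposure. Medium: phenol-red-free DMEM, 10% FBS. Values from fitted concentration-response curves.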
Starred values were filed as active, the others as inactive; i = inactive; u = inconclusive; x = no result shown. Calls follow the shape of the dose curve; as a rule, active = well fitted curve in the direction sought with a large enough effect; inconclusive = small, poorly fitted or top-dose-only effect, or another doubt; inactive = no such curve, though single readings can be large; an effect the other way counts as inactive or inconclusive. Unless noted, % is scaled to controls: 0 for no effect and ±100 for the full control effect; potency is read from the fitted curve at half-maximal effect.

SMILES | TDP1 cell noCPT | KB-3-1 tox | HT1080NT lethal | HT1080 IDH1KD tx | DT40 TDP1 CPT | KB-V1 cytotox
COc1ccc(-c2cc(C(=O)N/N=C(\C)c3cccnc3)c3cc(C)ccc3n2)cc1OC | 1.16µM* | i | -13.3% | -7.8% | 8.2µM* | i
Cc1cccc(OCC(O)CN2C(C)(C)CC(O)CC2(C)C)c1 (configuration not stated) | -17.7% | i | -3.1% | 8.1% | -18.9% | i
COc1cc(C2Oc3ccccc3C=C2[N+](=O)[O-])cc(OC)c1OC (configuration not stated) | 2.59µM* | u | 5.8µM* | 5.8µM* | 3.26µM* | u
CC(=O)Nc1cc(-c2ccccc2F)cn2c(-c3ccccc3)cnc12 | u | i | -17.2% | -16.5% | 16.4µM* | i
Cc1ccc(Cl)cc1N1CCN(C(=O)c2cccn2-c2nnc(N3CCCCC3)s2)CC1 | 13µM* | i | x | x | 18.4µM* | i
CCOC(=O)Cn1c(=N)n(CCOc2ccc(OC)cc2)c2ccccc21 | -10.3% | i | 0.5% | 9.7% | -13.8% | u
Cc1cc(NS(=O)(=O)c2ccc3nc(-c4ccccc4)[nH]c3c2)ccc1Br | 14.6µM* | u | x | x | u | i
COc1ccccc1CNC(=O)c1cc(-c2ccccc2)nn1CC1CC(c2cccc([N+](=O)[O-])c2)=NO1 (configuration not stated) | 14.6µM* | i | -1.4% | 1.2% | 10.3µM* | i
COc1ccc(CCNc2oc(-c3ccc(OC)c(OC)c3)nc2C#N)cc1 | u | i | -2.8% | 14.6% | 11.2µM* | u
Cc1ccc(/C=N/NC(=O)c2cc3c(ccc4ccccc43)o2)o1 | u | i | 19.1% | -4.0% | u | i
O=C(Nc1ccn(CCCNCC(c2ccccc2)c2ccccc2)c(=O)n1)OCc1ccccc1 | 23.1µM* | i | u | u | u | i
O=C(CSc1nc2ccc([N+](=O)[O-])cc2[nH]1)NC1CCCCC1 | 25.9µM* | u | u | u | u | i
O=C1c2oc3ccccc3c(=O)c2C(c2cccc(Br)c2)N1c1ccccn1 (configuration not stated) | 16.4µM* | i | x | x | u | i
C=CC[C@H](CC(=O)NCCO)C(=O)N[C@@H](COC(=O)[C@@H](CC=C)Cc1ccc(F)cc1)Cc1ccccc1 | u | i | 0.0% | 1.2% | 20.6µM* | i
CCOc1cc(C(=O)Nc2ccc3c(c2)n(C)c(=O)c(=O)n3C)cc(OCC)c1OCC | u | i | x | x | u | i
O=C(CCS(=O)(=O)c1ccc(Br)cc1)N1CCN(c2ccc(Cl)cc2)CC1 | 14.6µM* | i | 13.8% | -0.4% | u | 5.8µM*
CNc1nc(-c2cccc(C(=O)N(C)C)c2)cn2ccnc12 | -5.0% | i | u | 14.6% | -3.7% | i
CC(=O)c1ccc(Nc2nc(C(N)Cc3ccc(Cl)cc3)cs2)cc1 (configuration not stated) | u | u | 23.1µM* | u | 18.4µM* | i
CC1CCN(C(=O)c2ccc3c(c2NCCO)C(=O)c2ccccc2C3=O)CC1 | 18.4µM* | i | u | u | 23.1µM* | u
Fc1ccc(C2CC(c3ccco3)n3ncnc3N2)cc1 (configuration not stated) | -17.1% | u | 1.1% | -4.7% | -13.5% | i
CCc1ccc(CNC(=O)C(C)n2ccc3cc(S(=O)(=O)N4CCCCCC4)ccc32)cc1 (configuration not stated) | u | i | x | x | u | i
NNC(=O)c1ccc(CSc2nc3ccccc3[nH]2)cc1 | u | i | -10.6% | u | u | i
NNC(=O)c1ccc(N2CCc3ccccc32)c([N+](=O)[O-])c1 | u | i | -17.0% | -11.0% | -21.4% | i
O=C(NC1CCCC1)C1CCN(C(=O)c2ccc(-c3ccccc3)cc2)CC1 | u | i | 4.4% | -8.9% | -18.5% | u
COc1ccc(-c2nn(-c3ccccc3)cc2/C=N/NC(=O)c2cccc(S(=O)(=O)Nc3ccccc3OC)c2)cc1 | -20.4% | i | -5.5% | -4.1% | -23.4% | i
SMILES | TDP1 cell noCPT | KB-3-1 tox | HT1080NT lethal | HT1080 IDH1KD tx | DT40 TDP1 CPT | KB-V1 cytotox
CN1CCN(c2ccc(NC(=O)c3cccc(OCc4ccccc4)c3)cc2)CC1 | 23.1µM* | i | 20.6µM* | 18.4µM* | 23.1µM* | i
NNC(=O)c1cc(O)c(O)c(O)c1 | u | i | -10.5% | u | 14.6µM* | i
C=CCNC(=O)NC(=O)COC(=O)c1nc2nccc(C)n2n1 | -5.7% | u | 12.8% | 0.2% | 1.0% | i
CCOc1ccc(C(=O)Nc2cc(-c3nc4ccccc4o3)ccc2C)cc1Cl | -6.3% | i | x | x | -11.7% | i
O=C(CN1CCN(CC(=O)Nc2ccccc2F)CC1)Nc1cccc(F)c1 | -25.4% | i | 15.4% | 21.5% | -21.9% | i
CCC(C)N1C(=O)c2ccccc2C1C(=O)NC1CCCCCC1 (configuration not stated) | u | i | -2.8% | 9.4% | -0.4% | 18.4µM*
CCCNc1nc2c(c(=O)n(C)c(=O)n2C)n1CC(O)COc1ccccc1 (configuration not stated) | x | i | x | x | x | 9.2µM*
COc1ccc(NC(=O)COC(=O)CCC2CCCCC2)cc1 | -15.2% | i | 1.0% | 1.9% | -2.2% | i
OC(c1ccccc1)c1ncc(-c2ccccc2Cl)[nH]1 (configuration not stated) | -15.2% | i | -2.7% | 2.4% | 3.3% | i
CCN(CC1COc2ccccc2O1)C(=O)c1ccc(Cl)c(S(=O)(=O)N2CC(C)OC(C)C2)c1 (configuration not stated) | 4.61µM* | i | u | -0.8% | 7.31µM* | u
CCOC(=O)c1c(C)[nH]c(C)c1S(=O)(=O)N(C)CC(=O)N1CCN(c2cccc(C)c2C)CC1 | u | i | x | x | 18.4µM* | i
Nc1ccn([C@@H]2O[C@H](CNCc3cccc(OC4CCCC4)c3)[C@@H](O)[C@H]2O)c(=O)n1 | 6.4% | i | 1.9% | 1.5% | -2.8% | i
COc1ccc(OC)c(CNC(=O)c2ccc3c(c2)c(C)c(C)n3Cc2ccc(Cl)cc2)c1 | u | u | x | x | 16.4µM* | u
